Pf Dd2 inh: blocks in vitro growth of P. falciparum Dd2 | P. falciparum Dd2 growth, SYBR Green, 72 h | Potency, µM (series often up to 28.9 µM), most hits filed as inhibitors | 4.3% of 120,000 active | AID 1347417; active means well fitted inhibition curve with a large enough effect; further: nearly all actives have a fitted effect of over 65% in size
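Readout: SYBR Green fluorescence, 485 nm excitation, 535 nm emission, after ~16 h lysis at 37C. Before that, Dd2-infected red cells (2.5% hematocrit) grew 72 h with compound, 29 uM top final concentration.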
Hits are given with their value; . = inactive; ! = not confirmed by another sample; [ ] = another dose, or the depositor's remark. The sample as a whole holds a higher share of hits than the screen did.

SMILES	Pf Dd2 inh
O=C(NCc1ccccc1Cl)c1ccc(CS(=O)(=O)c2ccc(Br)cc2)o1	.
CCOC(=O)C(C)NC(=O)c1c(C)oc2ncn(CC(C)C)c(=O)c12 (stereo unspecified)	.
CN1CCOc2nc(-c3ccc(Oc4ccccc4)cc3)ncc2C1=O	5µM
O=C(c1ccncc1)N1CCC(Oc2nccnc2N2CCOCC2)C1 (stereo unspecified)	.
COc1ccc(OC)c(CCNc2nccn(-c3ccc(C)c(C)c3)c2=O)c1	.
COc1ccc(C(=O)N(C)C2CCCN(CCc3ccccc3)C2)cc1OC (stereo unspecified)	.
O=C(C1CC1)N1CCC2(C1)C(=O)N(CCc1ccccc1)c1ccccc12 (stereo unspecified)	6.3µM!
CCOc1ccccc1C(=O)N(Cc1cccs1)c1ccc(Cl)cc1	.
CCc1ccc(NC(=O)CCn2nc(C)c(S(=O)(=O)N3CCCCC3)c2C)cc1	.
O=c1cc(-c2ccccc2)c2ccc3c(c2o1)CN(Cc1ccccc1)CO3	1µM
Fc1ccc(CN2CCOC[C@H]2c2ncc(-c3ccc(Cl)s3)[nH]2)cc1	11µM
COc1cccc(CN2CCC3(CC2)Cc2ccccc2CNC3=O)n1	.
O=C(Nc1cccn2nc(C3CCC3)nc12)c1ccc(F)cc1	.
Cc1ccc(S(=O)(=O)N2CCCC(CCC(=O)NCc3ccccc3)C2)cc1 (stereo unspecified)	.
Cc1ccc(SCc2nc(-c3ccc(C(=O)NCc4ccc(Cl)cc4)cc3)oc2C)cc1	.
Cc1cc(C2CCCN2C(=O)c2ccc(-c3ccccc3Cl)o2)no1 (stereo unspecified)	.
COc1ccc(-n2c(SCC(=O)NCc3ccccc3)nc3ccsc3c2=O)cc1	.
CC(NC(=O)Cn1c(-c2cccs2)cc2cc(F)ccc21)c1ccccc1 (stereo unspecified)	1.12µM
Cc1ccc(Cn2c(C(=O)O)c(CNC3CCCC3)c3ccc(C)cc32)cc1	.
COc1ccc(-c2nc3c(C)cccc3cc2CN2CC[C@@H](O)C2)cc1	.
COc1ccccc1NC(=O)Cn1c(=O)n(-c2cccc(Cl)c2)c(=O)c2sc3ccccc3c21	.
Cc1ccc(-c2cc(C(=O)Oc3ccccc3)c3cccc(C)c3n2)cc1	.
COC(=O)N1CCN(c2nc3ncccc3o2)CC1	.
CN(C)c1ccc(C(CNC(=O)c2ccc(C(C)(C)C)cc2)N2CCCC2)cc1 (stereo unspecified)	6.3µM
COCCOC1CCN(S(=O)(=O)c2ccccc2C)CC1	.
SMILES	Pf Dd2 inh
O=C(Cc1cccc(F)c1)Nc1ccc2ncnc(N3CCCCC3)c2c1	.
CCN(Cc1ccccc1)C(=O)c1sc2nc3n(c(=O)c2c1C)CCCC3	.[5.79 µM]
COc1cc(NC(=O)CSc2nc(-c3ccccc3)no2)cc(OC)c1	1.1µM
CCN(C(=O)Cn1cc(C(=O)c2ccc(F)cc2)c(=O)c2ccc(C)nc21)c1cccc(C)c1	8.9µM
CCO[C@H]1C[C@@H](O)C12CCN(C(=O)c1cc(=O)[nH]c(=O)[nH]1)CC2	.
COc1cccc(CNC(=O)CCCn2ncn3c(cc4occc43)c2=O)c1	.
CC(=O)Nc1ccc(CN2CCOC[C@H]2c2ncc(-c3ccc(F)cc3F)[nH]2)cc1	.
COc1cccc(C(=O)NCC2CCCN(Cc3ccccn3)C2)c1OC (stereo unspecified)	.
O=C(N1CCN(C/C=C/c2ccccc2)CC1)C12CNCC1CNC2 (stereo unspecified)	.
O=C(NC[C@H]1O[C@@H](CC(=O)N2CCN(c3ccccn3)CC2)[C@H](O)[C@@H]1O)c1cccc(F)c1	.
Cc1cccc(-c2cc(NC(=O)c3ccccc3C)n(-c3ccccc3)n2)c1	.
COc1ccc(C(=O)N2CCCn3nc(C)c(-c4ccnn4C(C)C)c32)cc1	.
O=S(=O)(Cc1ccccc1)N[C@H]1CO[C@H]2[C@@H]1OC[C@@H]2n1nnnc1Oc1ccc2c(c1)OCO2	.
Cc1ccccc1NC(=O)C1=NO[C@@H]2CN(CCc3ccccc3)C[C@H]12	.
CC(=O)c1cc(CC(=O)N[C@@H]2COCC[C@@H]2OCc2ccccc2)cs1	.
CCCNC(=O)Cn1ncc2c3ccccc3n(CCC)c2c1=O	.
Cc1ccc(C)c(Cn2c(C(C)NC(=O)c3ccccc3)nc3ccccc32)c1 (stereo unspecified)	.
CC(=O)NCCC(=O)N1Cc2ccccc2CC2(CCN(CC3CCNCC3)CC2)C1	.
COc1ccccc1CNC(=O)c1ccc2c(c1)N(Cc1ccc(C)cc1)CCS2	10µM
O=C(O)CCC(=O)N1Cc2ccccc2CC2(CCCN2Cc2cccnc2)C1 (stereo unspecified)	.
COc1ccccc1-c1ccc(C(=O)N2C[C@@H](C)[C@@](C)(O)C2)cc1	.
COc1ccc(C(=O)Nc2c(C(=O)c3ccccc3)oc3ccccc23)cc1	.
O=C1NCCN1C1CCN(Cc2ccsc2)CC1	.
CCc1ccc(CNC(=O)c2cnc3sc(N4CCCCCC4)nn3c2=O)cc1	.
COc1ccc(F)c(CN2CCC(CCC(=O)N3CCN(c4ccccc4)CC3)CC2)c1	.
SMILES	Pf Dd2 inh
COCc1nc(C2CCCN(C(=O)CC3CCCCC3)C2)no1 (stereo unspecified)	.
CCCCn1cc(S(=O)(=O)c2ccc(C)cc2)c(=O)c2cc(F)c(N3CCCCC3)cc21	.
Cc1ccc(CCNC(=O)c2ccc(CS(=O)(=O)c3ccc(Cl)cc3)o2)cc1	.
COC[C@@H]1CCCN1Cc1cn(Cc2ccccc2)nc1-c1cc2ccccc2o1	.
CCOc1ccc(N2CC(c3nc4ccccc4n3CCCOc3ccccc3)CC2=O)cc1 (stereo unspecified)	13µM
c1cncc(-c2cc3c(cn2)CN(Cc2ccncc2)CCN3)c1	.
CC(C)Oc1cccc2c1c(NC(=O)C1CCOCC1)nn2C	.
O=C(N[C@@H]1CN(C2CCCCC2)C[C@H]1CO)c1cccnc1	.
O=C1OCC2(CCN(Cc3ccc4cn[nH]c4c3)C2)N1Cc1ccccn1 (stereo unspecified)	.
CCN(CC)C(=O)N1CCC(Oc2ccc(-c3noc(COC)n3)cc2)C1 (stereo unspecified)	.[5.79 µM]
COc1ccccc1NC(=O)NC[C@H]1O[C@H](Cc2cc(COc3ccccc3)on2)CC[C@@H]1O	.
Cc1cccc(-c2noc([C@@H]3Cc4nc[nH]c4CN3Cc3ccc(C(=O)O)cc3)n2)c1	.
O=C1CO[C@H]2CCN(CCCc3ccccc3)CC[C@@H]2N1Cc1ccccc1	4µM
COc1ccc(C2=NOC3(CCN(Cc4ccccc4)C3)C2)cc1 (stereo unspecified)	.
Cc1nnc(CN(C)C(=O)CC(c2ccccc2)c2ccc(Cl)cc2)o1 (stereo unspecified)	.
Cc1ccc2oc(=O)c3cc(C(=O)NCCc4ccc(Cl)cc4)sc3c2c1	.
O=C(Nc1ccc2ncnc(N3CCCC3)c2c1)c1ccc(F)cc1Cl	.
c1cncc(-c2ccnc(NCCCN3CCCc4ccccc43)n2)c1	11µM
COc1ccc2[nH]cc(CCNC(=O)CCC[C@H]3NC[C@@H]4C[C@H]3CN(Cc3ccccc3)C4)c2c1	10µM
O=C(Nc1ccc2c(N3CCCC3)ncnc2c1)c1ccccc1Cl	13µM
O=C1Cc2c(-c3cccc(C(F)(F)F)c3)n[nH]c2CN1Cc1ccccc1	.

Screening data from PubChem.
